Rab9 promoter act: qHTS Assay for Rab9 Promoter Activators | Huh7 Rab9 promoter-luciferase reporter, luminescence, 24 h | Potency, µM (series often up to 9.22 µM), for inactives: top-dose activation, negative = inhibition, usual class: activators | 2.8% of 320,000 active; note: % of control where 0% means no effect; nearly all actives have a fitted effect of over 60% in size
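Rab9 promoter-driven luciferase in stably transfected Huh7 cells; 1500 cells/well rested 2 h, exposed to compound in DMSO for 24 h at 37 °C, 5% CO2. Luminescence read 10 min after adding luciferase reagent at ambient temperature.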
ELG1 genotoxic: qHTS screen for small molecules that induce genotoxicity in human embryonic kidney (HEK293T) cells expressing luciferase-tagged ELG1. Potency, µM (series often up to 46 µM), inactives show at the highest dose activity change, positive = activation, hits mostly activators. HEK293T ELG1-luciferase reporter, luminescence, 16 h. 1.3% of 330,000 active; note: % of control where 0% means no effect; nearly all actives have a fitted effect of over 60% in size
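HEK293T cells expressing luciferase-tagged ELG1 were exposed to compound or DMSO vehicle for 16 hr at 37 °C and 5% CO2. Luciferase activity was then measured with ONE-Glo after 30 min at room temperature.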
FLuc modulator: qHTS profiling assay for firefly luciferase inhibitor/activator using purifed enzyme and Km concentrations of substrates (counterscreen for miR-21 project); Potency, µM (highest dose often 57.5 µM), without a hit: top-dose activity change, negative = inhibition, hits mostly inhibitors; purified FLuc, Km substrates, luminescence inhibition; AID 588342, 2011; 6.9% of 360,000 active;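 note: plate controls were vehicle for no effect and reference inhibitor for full effect; nearly all actives have a fitted effect of over 55% in size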
Target sequence (P08659 whole entry, looked up): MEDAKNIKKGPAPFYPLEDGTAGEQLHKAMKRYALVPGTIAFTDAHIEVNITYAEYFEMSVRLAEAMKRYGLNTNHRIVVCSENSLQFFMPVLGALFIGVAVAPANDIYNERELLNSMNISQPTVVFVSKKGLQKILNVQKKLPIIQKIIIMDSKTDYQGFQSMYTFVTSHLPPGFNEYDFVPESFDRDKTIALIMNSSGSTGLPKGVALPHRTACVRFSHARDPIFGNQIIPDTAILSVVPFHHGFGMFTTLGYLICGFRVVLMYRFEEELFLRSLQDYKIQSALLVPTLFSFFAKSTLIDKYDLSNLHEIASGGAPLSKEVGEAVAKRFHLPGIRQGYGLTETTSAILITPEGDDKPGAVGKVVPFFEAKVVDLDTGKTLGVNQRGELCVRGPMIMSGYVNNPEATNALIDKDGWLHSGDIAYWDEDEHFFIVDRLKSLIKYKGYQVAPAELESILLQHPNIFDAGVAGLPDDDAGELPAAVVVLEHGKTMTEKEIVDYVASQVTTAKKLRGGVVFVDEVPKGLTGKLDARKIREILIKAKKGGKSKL
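Purified P. pyralis luciferase, 10 nM final, with Km-level 10 uM D-luciferin and 10 uM ATP in 50 mM Tris acetate pH 7.5, 10 mM Mg acetate, 0.01% Tween-20, 0.05% BSA; 6-point qHTS titration about 60 µM downward; luminescence read.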
NPC1 promoter act: qHTS Assay for NPC1 Promoter Activators; Huh7 NPC1 promoter luciferase reporter, 24 h; Potency, µM (series often up to 9.22 µM), inactives show at the highest dose activation, usual class: activators; 2.4% of 320,000 active; note: % of control where 0% means no effect; nearly all actives have a fitted effect of over 60% in size
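Cells: Huh7 expressing luciferase under the NPC1 promoter, 1500/well. Seeded 2 h, compound added, incubated 24 h at 37 °C. Luciferase reagent, 10 min ambient, then luminescence.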
SMN2 splice up: qHTS Assay for Enhancers of SMN2 Splice Variant Expression; HEK293 SMN2-luciferase splicing reporter, luminescence, 30-36 h; 2.8% of 210,000 active; Potency, µM (highest dose often 46.1 µM), without a hit: at the top dose activity change, positive = activation, actives largely listed as activators; note: % of control where 0% means no effect; nearly all actives have a fitted effect of over 55% in size
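qHTS luciferase splicing reporter: luminescence rises when SMN2 exon 7 is included in transfected HEK293 cells. Compound exposure lasted 30-36 h at 37C, with 4.5 mM final sodium butyrate as control, followed by a ONE-Glo read.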
An asterisk follows results filed as active; ? = inconclusive; nt = no result shown; [ ] = another dose, or the depositor's remark. Most compounds without a hit are left out; they make up all but 7.4% or so of the library. Calls come from the whole dose curve; as a rule, active = well fitted curve in the direction sought with a large enough effect; inconclusive = small, poorly fitted or top-dose-only effect, or another doubt; inactive = no such curve, though single readings can be large; an effect the other way counts as inactive or inconclusive. Potency is the fitted concentration of half-maximal effect.

SMILES	Rab9 promoter act	ELG1 genotoxic	FLuc modulator	NPC1 promoter act	SMN2 splice up
CC(=O)Nc1ccccc1-c1nc2ccccc2n(C(C)C(=O)Nc2ccccc2C(F)(F)F)c1=O (configuration not stated)	nt	nt	0%	nt	nt
CCOC(=O)c1noc2ncnc(N3CCN(c4cccc(C(F)(F)F)c4)CC3)c12	nt	nt	1%	nt	nt
CC1(OC(=O)c2cnc3ccccc3n2)C(=O)C=C2C=C(c3ccsc3)OC=C2C1=O (configuration not stated)	nt	nt	nt	nt	7%
Nc1ccc(-c2cc3ccccc3oc2=O)cc1	-11%	4%	21µM*	-20%	nt
COc1cc(NS(=O)(=O)c2ccc3c(c2)CC(C)N3C(=O)C2CCC2)cc(OC)c1OC (configuration not stated)	nt	nt	-16%	nt	nt
CCOC(=O)c1cc(-c2ccccc2)n(CCC(=O)Nc2nc3c(C)cccc3s2)c1C	nt	nt	-1%	nt	nt
CCN(CC)C(=O)COC(=O)c1cc(-c2ccc(OC)cc2)nc2ccccc12	4%	-9%	7.6µM*	10%	-23%
O=C(O)c1cccc(NC(=O)c2cccc(S(=O)(=O)N3CCCCC3)c2)c1	2.8µM*	?	6µM*	?	24%
Cc1ccc(C(=O)Nc2nnc(S(=O)(=O)N(C)Cc3ccc(F)cc3)s2)cc1	nt	nt	-18%	nt	nt
Cc1cc(C(=O)COC(=O)c2ccccc2O)c(C)n1Cc1cccs1	-40%	-11%	0.085µM*	-23%	nt
Nc1nnc(SCC(=O)Nc2ccc3c(c2)OCCO3)s1	3%	?	19µM*	19%	-52%
C/C(=C\C(=S)Nc1ccccc1)Nc1ccccc1	-4%	1%	3.8µM*	1%	15%
O=C(NCCC1=CCCCC1)c1cc2ccccc2oc1=O	3%	?	4.8µM*	-1%	nt
COCCNC(=O)c1cc(-c2cccs2)on1	3.2µM*	15µM*	?	24%	17%
CC(=O)NC(c1ccco1)c1cc(Cl)c2ccc(N(C)C)nc2c1O (configuration not stated)	7%	nt	-22%	5%	nt
CCc1nnc(NC(=O)c2nc(Cl)ccc2Cl)s1	7%	5%	3%	1%	nt
Nc1nnc(CC(=O)N/N=C/c2ccccc2OCc2ccccc2F)s1	0%	-2%	1%	1%	nt
O=C(Nc1nc2cc3c(cc2s1)OCO3)C1CC1	28%	9%	?	?	nt
Cc1cc(=O)n2[nH]c(-c3ccc(C(C)(C)C)cc3)cc2n1	24%	6%	11µM*	20%	-88%
O=C(N/N=C/c1ccccn1)c1cc(-c2ccc(Cl)cc2)nc2ccccc12	-4%	17%	6.7µM*	0%	-81%
[O-]/[N+](=C\c1ccncc1)c1ccc(Br)cc1	?	?	8.5µM*	?	nt
CC(C)c1ccc(/C=C(\C#N)c2nc(-c3ccc(O)cc3)cs2)cc1	nt	nt	?	nt	-23%
COc1ccc(C(=O)/C=C2/C(=O)Nc3ccccc32)cc1	0%	?	2.4µM*	3%	nt
Cc1cc(C)cc(-n2c(C)cc(/C=N/NC(=O)c3ccncc3)c2C)c1	0%	4%	-5%	-5%	-13%
COc1ccc(-c2cn3nc(N4CCCC(C(=O)NCc5ccccc5OC)C4)sc3n2)cc1 (configuration not stated)	nt	nt	17µM*	nt	nt
SMILES	Rab9 promoter act	ELG1 genotoxic	FLuc modulator	NPC1 promoter act	SMN2 splice up
Cc1ccc(NC(=O)c2ccc(C(C)(C)C)cc2)cc1[N+](=O)[O-]	?	?	6µM*	?	15%
COc1ccc(CC(=O)Nc2ccc(-c3cn4ccc(C)cc4n3)cc2)cc1	?	21µM*	?	?	-5%
COc1cccc(-c2nc(-c3cccs3)no2)c1	2.5µM*	?	0.27µM*	2.8µM*	nt
Cc1[nH]c2ccc(C(=O)Nc3ccc(F)cc3)cc2c1C	nt	nt	24µM*	nt	nt
Cc1ccnc(Nc2nc3ccccc3o2)n1	0.4µM*	1.2µM*	3µM*	?	2.5µM*
Cc1cc(O)c(C(=O)/C=C/c2ccccc2)c(=O)o1	0%	-3%	19µM*	2%	nt
O=C(Nc1ccc2nn(-c3ccccc3)nc2c1)c1cc2ccccc2o1	nt	nt	1%	nt	-17%
NC(=O)c1ccsc1NC(=O)c1cc(=O)c2ccccc2o1	1.8µM*	?	2.7µM*	?	10µM*
COc1cc(/C=C/C(=O)c2ccc3c(c2)OCO3)cc(OC)c1OC	-29%	-13%	nt	-5%	nt
CC(C)NC(=O)[C@H]1C[C@@H]1[C@H](NC(=O)OCc1ccccc1)c1ccccc1	nt	nt	nt	nt	-9%
CC(=O)c1ccc(NC(=O)CSc2nnc(NC(=O)c3ccco3)s2)cc1	?	?	2.4µM*	?	nt
CCOC(=O)Cn1cnc2c(cnn2-c2ccc(C)c(C)c2)c1=O	nt	nt	21µM*	nt	25%
O=Cc1ccc(N2Cc3ccccc3C2)cc1	11%	?	12µM*	-3%	nt
CN(C(=O)CSc1nc2ccc(NC(=O)COc3ccccc3Cl)cc2s1)c1ccccc1	nt	nt	-2%	nt	nt
O=C(Nc1ccncc1)c1ccccc1F	-1%	-11%	-2%	-3%	-9%
Cc1cccc(-c2cc(NC(=O)c3ccccc3C)n(-c3ccccc3)n2)c1	nt	nt	11µM*	nt	nt
Cc1ccccc1Nc1c(-c2cccnc2)nc2cccc(C)n12	-2%	-7%	-4%	-2%	-81%
CC(Sc1nnc(NC2CCCCC2)s1)C(=O)Nc1ccc2c(c1)C(=O)c1ccccc1C2=O (configuration not stated)	?	4%	?	?	10µM*
Cn1cccc1C(=O)C(=O)Nc1ccc(F)c(F)c1	1.3µM*	?	11µM*	2µM*	11µM*
O=C(Nc1ccc(NC(=O)c2cc3ccccc3o2)cc1)c1ccco1	20%	6%	-15%	13%	nt
CCOC(=O)C1CCN(C(=O)c2ccc3c(c2)NC(=O)/C(=C/c2ccccc2)S3)CC1	-5%	-4%	-16%	-6%	nt
COC(=O)CSc1nc2ccccc2o1	-2%	-1%	?	0%	-9%
CCCCc1nc2c(c3c1C[C@H](C)OC3)CN(C(=O)NCCc1c[nH]c3ccccc13)CC2	nt	nt	nt	nt	-24%[9.22 µM]
CCOc1ccc(C2=NC(c3cccs3)=Nc3ccc(CC)cc3N2)cc1OCC	nt	nt	-11%	nt	3%
C/C(=N/OC(=O)C1CC1)c1cc(-c2ccc(Cl)cc2)no1	2.8µM*	?	5.4µM*	?	nt
CCN(CC)c1ccc(/C=C2/C(=O)c3ccc(C(=O)O)cc3C2=O)cc1	-6%	?	0.48µM*	-2%	-2%
COc1ccc(Nc2nc3ccccc3s2)cc1	1.4µM*	?	5.4µM*	2.5µM*	10µM*

Screening results deposited in PubChem BioAssay by National Center for Advancing Translational Sciences (NCATS).
